Results filed as inconclusive are left out. The source made the active and inactive calls. The calls were made as follows: active = hit-call score of the fitted dose curve at least 0.9, where 1 is the maximum; inconclusive = response in the unintended direction; inactive = score below 0.9.

For this assay, the target named is human Lymphocyte-cell Factor Kinase (Lck), LCK (gene 3932) (UniProt P06239). Kind of assay: NVS_ENZ_hLck: NovaScreen (NVS) Enzymatic Assay for human Lymphocyte-cell Factor Kinase (Lck). Here is the method: NVS_ENZ_hLck is a biochemical, single-readout assay that uses extracted gene-proteins in a cell-free assay. Measurements were taken 1 hour after chemical dosing in a 384-well plate.NVS_ENZ_hLck is one of one assay component(s) measured or calculated from the NVS_ENZ_hLck assay. It is designed to make measurements of enzyme activity, a form of enzyme reporter, as detected with fluorescence intensity signals by Fluorescence and electrophoretic mobility shift technology.Data from the assay component NVS_ENZ_hLck was analyzed into 1 assay endpoint. This assay endpoint, NVS_ENZ_hLck, was analyzed in the positive analysis fitting direction relative to DMSO as the negative control and baseline of activity. Using a type of enzyme reporter, loss-of-signal activity can be used to understand changes in the enzymatic activity as they relate to the gene LCK. Furthermore, this assay endpoint can be referred to as a primary readout, because this assay has produced […] where this one serves a enzymatic activity function. To generalize the intended target to other relatable targets, this assay endpoint is annotated to the kinase intended target family, where the subfamily is non-receptor tyrosine kinase.
Binding assays used specific radioligands (tritiated, iodinated) with non-radioactive competitive displacement ligands in agonist or antagonist protocols (as indicated) and various reference compounds and inhibitors to titrate specific binding to receptors and transporters. Most enzyme assays (CYPs, kinases, phosphatases, proteases, HDACs) used recombinant protein and specific substrates (fluorescence mostly, some colorimetric and radioactive) and inhibitors, followed by a biochemical separation of substrate and product. All assays for the biochemical HTS were initially run in duplicate at a single concentration (10 uM for CYP450 assays and 25 uM for all others). Assay-chemical combinations meeting a pre-defined threshold (e.g., 30% inhibition and other criteria defined below) were then run in singleton concentration-response format with maximum concentration of 20 uM for CYPs and 50 uM for all others. Each assay was run with positive and negative controls, and concurrent controls on every plate. The follow-up (secondary) screen tested active chemical-pairs in concentration series, as well as a few additional assays not tested in the primary screen, some selected negative inactives, and several cases re-run in the concentration series for confirmatory purposes.

Chain of human Lymphocyte-cell Factor Kinase (Lck), LCK (gene 3932) (P06239 whole entry, looked up): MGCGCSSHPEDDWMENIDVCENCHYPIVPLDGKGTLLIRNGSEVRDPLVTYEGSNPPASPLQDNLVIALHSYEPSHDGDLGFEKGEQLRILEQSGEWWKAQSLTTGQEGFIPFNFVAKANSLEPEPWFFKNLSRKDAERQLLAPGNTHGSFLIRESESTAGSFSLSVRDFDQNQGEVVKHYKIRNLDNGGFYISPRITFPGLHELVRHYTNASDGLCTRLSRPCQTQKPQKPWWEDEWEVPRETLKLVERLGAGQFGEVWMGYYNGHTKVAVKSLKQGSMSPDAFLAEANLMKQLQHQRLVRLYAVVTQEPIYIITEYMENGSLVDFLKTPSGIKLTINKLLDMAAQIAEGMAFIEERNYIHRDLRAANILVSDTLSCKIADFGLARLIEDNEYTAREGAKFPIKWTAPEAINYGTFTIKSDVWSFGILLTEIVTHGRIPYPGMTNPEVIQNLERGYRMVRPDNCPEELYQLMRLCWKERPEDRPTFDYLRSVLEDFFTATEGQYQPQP

Turning to `O=C(Nc1ccc([N+](=O)[O-])cc1Cl)c1cc(Cl)ccc1O`, the compound was classed as inactive.

As to `S=C([S-])NCCNC(=S)[S-].[Mn+2]`, the compound was classed as inactive.

As to `c1ccc(Nc2ccccc2)cc1`, the AC50 (in general, the concentration giving half of the maximal activity seen) was 10.6 µM (active).

In the case of `c1ccc2[nH]c(-c3cscn3)nc2c1`, the call was inactive.

(Values after PubChem BioAssay AID2283170 (EPA ToxCast).)
